# Columns and labels:
# Assay in all cases: DAPPL (digital affinity profiling via proximity ligation, sequencing); 10 mM Tris-HCl pH 7.5, 50 mM NaCl, 1 mM DTT, 4% glycerol, room temperature, 30 min; GST-TFs on glutathione beads, 16-mer random dsDNA library, 0.1% formaldehyde crosslink after washing; high values mean tight binding
# FEV = molecular target: T1, FEV (Homo sapiens, UniProt Q99581 1-238); details: protein: recombinant; tags: N-terminal GST; dsDNA, one strand shown
# T1 sequence: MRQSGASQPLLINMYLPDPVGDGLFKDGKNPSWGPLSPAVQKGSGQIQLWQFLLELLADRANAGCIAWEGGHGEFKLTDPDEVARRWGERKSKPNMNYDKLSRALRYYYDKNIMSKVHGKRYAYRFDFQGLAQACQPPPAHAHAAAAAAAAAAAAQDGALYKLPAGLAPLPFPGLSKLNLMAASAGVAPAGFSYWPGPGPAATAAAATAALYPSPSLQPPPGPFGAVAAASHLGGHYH
# Outline: (§1)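 A tag-only sample was pooled with DNA-barcoded human transcription factors that had been expressed in yeast as GST fusions and captured on glutathione beads. The pools were incubated for 30 min at room temperature with 200 nmole of a random double-stranded 16-mer DNA library in Tris/NaCl/DTT/glycerol buffer, then washed, crosslinked with 0.1% formaldehyde, proximity-ligated (BsaI/T4 ligase, 1 h, 37 °C), PCR-amplified and sequenced on an Illumina NextSeq500. Binding signal is each hexamer's read frequency for a factor divided by its frequency for the tag-only sample.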
# ETV5 = ETV5 (Homo sapiens, UniProt P41161 1-510); details: protein: recombinant; tags: N-terminal GST; dsDNA, one strand shown
# Sequence of ETV5 (P41161 whole entry): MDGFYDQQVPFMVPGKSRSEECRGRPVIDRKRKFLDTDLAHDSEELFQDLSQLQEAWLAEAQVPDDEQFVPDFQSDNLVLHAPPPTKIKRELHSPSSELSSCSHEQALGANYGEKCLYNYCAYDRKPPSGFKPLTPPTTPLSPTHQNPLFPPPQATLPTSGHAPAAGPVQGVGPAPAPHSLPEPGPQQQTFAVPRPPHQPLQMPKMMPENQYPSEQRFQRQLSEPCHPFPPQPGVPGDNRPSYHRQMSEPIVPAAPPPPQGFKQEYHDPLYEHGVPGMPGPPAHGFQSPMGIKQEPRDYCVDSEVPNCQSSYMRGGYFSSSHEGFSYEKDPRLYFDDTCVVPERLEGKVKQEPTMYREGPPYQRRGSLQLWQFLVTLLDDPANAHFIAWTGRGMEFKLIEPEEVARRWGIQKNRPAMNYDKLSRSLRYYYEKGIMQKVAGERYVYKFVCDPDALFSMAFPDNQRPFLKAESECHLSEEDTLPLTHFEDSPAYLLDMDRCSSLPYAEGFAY
# Outline: as §1
# HSF1 = HSF1 (Homo sapiens, UniProt Q00613 1-529); details: protein: recombinant; tags: N-terminal GST; chain copies: 3; dsDNA, one strand shown
# Sequence of HSF1 (Q00613 whole entry): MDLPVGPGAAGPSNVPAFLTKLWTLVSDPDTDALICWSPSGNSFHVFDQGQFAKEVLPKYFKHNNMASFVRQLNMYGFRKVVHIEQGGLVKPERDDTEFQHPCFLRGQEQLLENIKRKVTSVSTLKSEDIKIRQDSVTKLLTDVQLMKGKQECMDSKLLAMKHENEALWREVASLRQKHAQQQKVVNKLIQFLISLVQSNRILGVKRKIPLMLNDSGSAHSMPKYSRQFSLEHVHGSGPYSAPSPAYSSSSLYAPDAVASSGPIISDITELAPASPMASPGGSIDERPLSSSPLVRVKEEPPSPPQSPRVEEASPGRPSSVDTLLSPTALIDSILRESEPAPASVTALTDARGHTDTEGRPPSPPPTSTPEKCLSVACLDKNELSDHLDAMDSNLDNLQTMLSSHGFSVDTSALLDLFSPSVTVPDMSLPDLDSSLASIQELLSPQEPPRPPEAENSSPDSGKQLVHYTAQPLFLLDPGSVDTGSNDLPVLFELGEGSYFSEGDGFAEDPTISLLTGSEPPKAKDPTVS
# Outline: as §1
# SPIC = molecular target: T2, SPIC (Homo sapiens, UniProt Q8N5J4 1-248); details: protein: recombinant; tags: N-terminal GST; dsDNA, one strand shown
# T2 sequence: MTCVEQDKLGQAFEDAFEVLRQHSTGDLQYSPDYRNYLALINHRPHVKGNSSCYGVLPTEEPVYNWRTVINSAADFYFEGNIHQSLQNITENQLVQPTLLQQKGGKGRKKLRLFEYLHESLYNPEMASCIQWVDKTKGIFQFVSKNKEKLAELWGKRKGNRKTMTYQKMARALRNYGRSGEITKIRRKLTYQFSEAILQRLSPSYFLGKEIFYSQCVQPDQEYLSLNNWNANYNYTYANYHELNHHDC
# Outline: as §1
# ELF4 = ELF4 (Homo sapiens, UniProt Q99607 1-663); details: protein: recombinant; tags: N-terminal GST; dsDNA, one strand shown
# Sequence of ELF4 (Q99607 whole entry): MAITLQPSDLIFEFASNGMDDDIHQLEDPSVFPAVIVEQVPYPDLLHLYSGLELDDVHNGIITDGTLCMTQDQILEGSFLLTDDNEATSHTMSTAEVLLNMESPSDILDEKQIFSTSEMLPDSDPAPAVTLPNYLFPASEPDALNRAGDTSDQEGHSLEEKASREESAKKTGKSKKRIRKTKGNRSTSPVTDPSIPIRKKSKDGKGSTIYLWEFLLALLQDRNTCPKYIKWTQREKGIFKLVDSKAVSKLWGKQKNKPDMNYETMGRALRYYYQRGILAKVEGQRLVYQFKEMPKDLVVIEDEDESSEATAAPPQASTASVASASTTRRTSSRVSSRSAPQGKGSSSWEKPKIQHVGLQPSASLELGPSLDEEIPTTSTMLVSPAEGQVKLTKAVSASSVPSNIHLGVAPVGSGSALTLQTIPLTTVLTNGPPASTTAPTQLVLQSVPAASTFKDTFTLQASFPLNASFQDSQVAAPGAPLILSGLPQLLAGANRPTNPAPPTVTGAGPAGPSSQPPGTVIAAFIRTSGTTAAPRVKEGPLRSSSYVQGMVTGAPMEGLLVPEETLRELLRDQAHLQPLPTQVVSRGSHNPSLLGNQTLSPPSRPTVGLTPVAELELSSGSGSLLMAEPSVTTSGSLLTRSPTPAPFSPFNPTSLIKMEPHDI
# Outline: as §1
# ELK4 = molecular target: T3, ELK4 (Homo sapiens, UniProt P28324-2 1-405); details: protein: recombinant; tags: N-terminal GST; dsDNA, one strand shown
# T3 sequence: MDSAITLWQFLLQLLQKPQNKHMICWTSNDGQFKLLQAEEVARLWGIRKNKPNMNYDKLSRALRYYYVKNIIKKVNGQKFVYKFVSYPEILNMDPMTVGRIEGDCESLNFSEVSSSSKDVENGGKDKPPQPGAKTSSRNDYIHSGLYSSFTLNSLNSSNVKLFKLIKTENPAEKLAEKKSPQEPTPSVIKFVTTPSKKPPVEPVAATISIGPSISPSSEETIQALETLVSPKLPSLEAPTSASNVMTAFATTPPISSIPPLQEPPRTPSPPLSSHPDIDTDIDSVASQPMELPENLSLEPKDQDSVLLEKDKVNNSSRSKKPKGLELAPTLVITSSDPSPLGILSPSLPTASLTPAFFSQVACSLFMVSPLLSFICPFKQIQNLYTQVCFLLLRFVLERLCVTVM
# Outline: as §1
# ETV2 = molecular target: T4, ETV2 (Homo sapiens, UniProt O00321 1-342); details: protein: recombinant; tags: N-terminal GST; dsDNA, one strand shown
# T4 sequence: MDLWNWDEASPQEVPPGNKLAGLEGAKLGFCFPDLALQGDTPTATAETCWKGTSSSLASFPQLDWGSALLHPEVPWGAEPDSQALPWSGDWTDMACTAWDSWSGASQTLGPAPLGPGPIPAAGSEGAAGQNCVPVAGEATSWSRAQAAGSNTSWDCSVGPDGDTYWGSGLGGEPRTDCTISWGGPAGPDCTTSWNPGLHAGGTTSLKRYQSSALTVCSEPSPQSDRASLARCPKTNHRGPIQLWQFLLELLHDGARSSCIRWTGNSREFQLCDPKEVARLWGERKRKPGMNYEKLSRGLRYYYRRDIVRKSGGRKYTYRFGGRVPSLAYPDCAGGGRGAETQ
# Outline: as §1
# ELF3 = molecular target: T5, ELF3 (Homo sapiens, UniProt P78545 1-371); details: protein: recombinant; tags: N-terminal GST; dsDNA, one strand shown
# T5 sequence: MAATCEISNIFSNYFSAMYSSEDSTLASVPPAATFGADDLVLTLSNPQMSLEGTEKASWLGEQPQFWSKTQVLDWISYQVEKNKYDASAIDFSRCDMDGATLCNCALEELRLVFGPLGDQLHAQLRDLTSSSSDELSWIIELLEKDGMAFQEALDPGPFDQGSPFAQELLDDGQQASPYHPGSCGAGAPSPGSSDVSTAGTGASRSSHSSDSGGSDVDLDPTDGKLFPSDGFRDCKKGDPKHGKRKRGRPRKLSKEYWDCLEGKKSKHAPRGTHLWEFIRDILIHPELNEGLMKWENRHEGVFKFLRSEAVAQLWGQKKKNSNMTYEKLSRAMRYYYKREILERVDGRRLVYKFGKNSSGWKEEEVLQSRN
# Outline: as §1
# CRX = CRX (Homo sapiens, UniProt O43186 1-299); details: protein: recombinant; tags: N-terminal GST; dsDNA, one strand shown
# Sequence of CRX (O43186 whole entry): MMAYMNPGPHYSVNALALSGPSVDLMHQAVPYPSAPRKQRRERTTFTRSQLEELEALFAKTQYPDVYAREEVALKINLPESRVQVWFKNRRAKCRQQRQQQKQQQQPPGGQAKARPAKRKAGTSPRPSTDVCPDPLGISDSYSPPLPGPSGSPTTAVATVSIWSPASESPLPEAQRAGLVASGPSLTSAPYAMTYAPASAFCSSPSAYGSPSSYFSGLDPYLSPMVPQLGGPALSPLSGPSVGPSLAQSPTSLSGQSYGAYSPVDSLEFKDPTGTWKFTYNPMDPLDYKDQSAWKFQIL
# Outline: as §1
# ETV1 = ETV1 (Homo sapiens, UniProt P50549 1-477); details: protein: recombinant; tags: N-terminal GST; dsDNA, one strand shown
# Sequence of ETV1 (P50549 whole entry): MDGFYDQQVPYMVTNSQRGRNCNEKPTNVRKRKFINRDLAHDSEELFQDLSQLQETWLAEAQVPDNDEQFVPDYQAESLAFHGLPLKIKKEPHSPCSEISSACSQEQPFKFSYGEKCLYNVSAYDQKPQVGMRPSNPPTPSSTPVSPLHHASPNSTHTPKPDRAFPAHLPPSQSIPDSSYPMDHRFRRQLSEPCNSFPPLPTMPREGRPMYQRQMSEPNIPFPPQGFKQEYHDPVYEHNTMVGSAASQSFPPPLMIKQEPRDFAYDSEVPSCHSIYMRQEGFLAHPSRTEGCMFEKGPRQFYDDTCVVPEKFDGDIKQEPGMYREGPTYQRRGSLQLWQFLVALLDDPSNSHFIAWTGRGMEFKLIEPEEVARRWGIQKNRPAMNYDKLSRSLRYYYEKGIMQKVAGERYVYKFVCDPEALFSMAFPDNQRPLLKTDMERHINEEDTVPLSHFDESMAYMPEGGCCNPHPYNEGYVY
# Outline: as §1
sequence,measurement,setting,value
CTTCTG,binding signal,FEV,"1.23 fold enrichment (6-mer frequency, TF over GST control)"
same,binding signal,ETV5,"1.35 fold enrichment (6-mer frequency, TF over GST control)"
same,binding signal,HSF1,"2.07 fold enrichment (6-mer frequency, TF over GST control)"
same,binding signal,SPIC,"1.39 fold enrichment (6-mer frequency, TF over GST control)"
same,binding signal,ELF4,"1.42 fold enrichment (6-mer frequency, TF over GST control)"
same,binding signal,ELK4,"1.57 fold enrichment (6-mer frequency, TF over GST control)"
same,binding signal,ETV2,"1.32 fold enrichment (6-mer frequency, TF over GST control)"
same,binding signal,ELF3,"1.29 fold enrichment (6-mer frequency, TF over GST control)"
same,binding signal,CRX,"1.49 fold enrichment (6-mer frequency, TF over GST control)"
same,binding signal,ETV1,"1.22 fold enrichment (6-mer frequency, TF over GST control)"
